Rows were chosen to be rich in hits. Some 12% of all compounds tested hit in one or more screens of this group.
USP30 block = inhibitors of human USP30 deubiquitinase; Ubiquitin carboxyl-terminal hydrolase 30 (Homo sapiens), Q70CQ3; purified USP30, Ub-rhodamine cleavage fluorescence; inhibition, % at 25 µM; 47,000 compounds, 5.3% hits; AID 1645860, 2021
Target sequence (Q70CQ3 whole entry, looked up): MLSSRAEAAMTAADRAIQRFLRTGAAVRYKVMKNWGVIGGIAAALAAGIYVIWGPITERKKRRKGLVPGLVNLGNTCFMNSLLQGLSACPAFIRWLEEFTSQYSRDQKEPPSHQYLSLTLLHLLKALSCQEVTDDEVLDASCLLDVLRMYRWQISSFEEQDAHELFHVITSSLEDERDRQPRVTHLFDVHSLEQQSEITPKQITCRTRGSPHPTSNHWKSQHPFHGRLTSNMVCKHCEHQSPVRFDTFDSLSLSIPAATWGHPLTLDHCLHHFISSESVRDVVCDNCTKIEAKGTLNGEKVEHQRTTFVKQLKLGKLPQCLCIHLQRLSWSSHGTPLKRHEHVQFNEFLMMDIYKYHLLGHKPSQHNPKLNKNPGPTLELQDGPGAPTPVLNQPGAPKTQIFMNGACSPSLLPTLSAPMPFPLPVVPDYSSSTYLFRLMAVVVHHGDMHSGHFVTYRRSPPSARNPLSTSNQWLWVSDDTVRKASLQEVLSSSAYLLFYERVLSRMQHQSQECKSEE
USP17 inh = inhibitors of human USP17 deubiquitinase; purified USP17, Ub-rhodamine cleavage fluorescence, 3 h; inhibition, % at 50 µM; 47,000 compounds, 6.5% hits
OTUD3 block = inhibitors of human OTUD3 deubiquitinase. OTU domain-containing protein 3 (Homo sapiens), Q5T2D3. purified OTUD3, Ub-rhodamine fluorescence, 2 h. inhibition, % at 25 µM. 47,000 compounds, 0.7% hits. AID 1645858, 2021
USP28 block = inhibitors of human USP28 deubiquitinase | Ubiquitin carboxyl-terminal hydrolase 28 (Homo sapiens), Q96RU2 | purified USP28, Ub-rhodamine cleavage fluorescence, 30 min | inhibition, % at 25 µM | 47,000 compounds, 3% hits | AID 1645857, 2021
Active calls of the source: *. Cut-off read from the data, not from the text of the source: active = inhibition above about 30%; inactive = the rest.

How did CCCCN1Cc2sc(NC(=O)Nc3ccccc3C)nc2C1=O do in these assays?
USP30 block: 8; USP17 inh: 4; OTUD3 block: -2; USP28 block: 1

What do the screens show for `COc1cnc(CSc2ccc(F)cc2)cc1OCC(=O)Nc1ccccc1F`?
USP30 block: 43*; USP17 inh: 41*; OTUD3 block: 3; USP28 block: 7

Results for CCC(=O)Nc1nc2cc(NC(=O)Nc3cc(C)cc(C)c3)ccc2s1 ?
USP30 block: 48*; USP17 inh: 19; OTUD3 block: 31*; USP28 block: 26

What do the screens show for `O=C(Nc1ccc2c(c1)OCO2)c1ccc2noc(-c3ccc(Cl)cc3)c2c1`?
USP30 block: 10; USP17 inh: 38*; OTUD3 block: 10; USP28 block: 17

Results for COc1ccccc1C(=O)Nc1ccccc1-c1nc(-c2ccccn2)no1 ?
USP17 inh: 32*; OTUD3 block: 6

Results for O=C(NCCc1ccccc1)c1cc2ccccc2c(=O)s1 ?
USP17 inh: 73*; OTUD3 block: 3

Results for Cc1cc2nc(N3CCOCC3)n(CC(=O)Nc3cccc(F)c3)c(=O)c2n1C ?
USP30 block: 13; USP17 inh: 38*; OTUD3 block: 2; USP28 block: -1

Results for CCCCCCCc1cc(OC(=O)c2c(CCCCCCC)cc(O)cc2O[C@@H]2O[C@H](CO)[C@H](O)[C@H](O)[C@H]2O)cc(O)c1C(=O)O ?
USP30 block: 108*; USP17 inh: 102*; OTUD3 block: 100*; USP28 block: 100*

How did CCN1C[C@H]2CCN(C(=O)c3ccc(Cl)cc3)CC[C@H]2S1(=O)=O do in these assays?
USP30 block: 0; USP17 inh: -1; OTUD3 block: 3; USP28 block: -1

Results for Cc1ccc(CNC(=O)Cn2c(C)cc(-c3nnc(C)o3)c2C)cc1 ?
USP30 block: 7; USP17 inh: 30*; OTUD3 block: 0; USP28 block: 5

Results for O=C(O)c1cccc(S(=O)(=O)NCc2ccc3c(c2)OCO3)c1 ?
USP30 block: 35*; USP17 inh: 9; OTUD3 block: 16; USP28 block: 9

How did O=C(Nc1ccc(Br)cc1)c1cc(-c2ccc(Cl)s2)nc2ccccc12 do in these assays?
USP17 inh: -186; OTUD3 block: 0

How did CS(=O)(=O)Nc1ccc2c(c1)nc1n2CCN(C2CCCC2)C1 do in these assays?
USP30 block: -401; USP17 inh: -112; OTUD3 block: -93; USP28 block: -100

Results for Cc1ccc(NC2c3ccccc3C(=O)N2Cc2ccco2)cc1F (stereo not drawn) ?
USP30 block: 4; OTUD3 block: -3; USP28 block: 21

How did CCOc1ccc2c(c1)c(=O)c(C(=O)c1ccc(C)cc1)cn2CC(=O)Nc1ccc(OC)c(OC)c1 do in these assays?
USP30 block: 70*; USP17 inh: 36*; OTUD3 block: 36*; USP28 block: 40*

Results for COc1ccc(NC(=O)C2c3ccccc3C(=O)N(C3CCCC3)C2c2cccs2)c(OC)c1 (stereo not drawn) ?
USP30 block: 40*; USP17 inh: 18; OTUD3 block: 17; USP28 block: 13

Results for Cc1ccc(CNC(=O)c2ccccc2OCc2ccc(Cl)cc2)cc1 ?
USP30 block: 24; USP17 inh: 11; OTUD3 block: 12; USP28 block: 17

What do the screens show for `O=c1c(NCc2ccccc2Cl)nccn1Cc1ccc(F)cc1`?
USP30 block: 30*; USP17 inh: 19; OTUD3 block: 26; USP28 block: 30*

What do the screens show for `COc1ccc(C(=O)c2c[nH]cc2-c2ccc(C)cc2)cc1OC`?
USP30 block: 13; USP17 inh: 31*; OTUD3 block: 1; USP28 block: -3

What do the screens show for `Cc1nn(C)c2c1[C@@H](c1ccc(F)cc1)[C@H](NC(=O)c1ccccc1)C(=O)N2`?
USP30 block: 13; USP17 inh: 8; OTUD3 block: 13; USP28 block: 80*

Results for COCC(C)Nc1ncc(-c2cnccn2)c(-c2ccc(C)s2)n1 (stereo not drawn) ?
USP30 block: 25; USP17 inh: 63*; OTUD3 block: 3; USP28 block: 12

What do the screens show for `COc1ccc(CCNC(=O)[C@H](CCSC)NC(=O)N2CCn3c2nc2ccccc23)cc1OC`?
USP30 block: 75*; USP17 inh: 35*; OTUD3 block: 26; USP28 block: 21

Results for O=C(/C=C/c1ccc2c(c1)OCO2)N1CCCc2ccccc21 ?
USP30 block: 46*; USP17 inh: 18; OTUD3 block: 30; USP28 block: 25

What do the screens show for `O=C(Cn1cnc(-c2noc(-c3ccncc3)n2)c1)N1CCN(c2ccc(F)cc2)CC1`?
USP30 block: -4; USP17 inh: 16; OTUD3 block: 5; USP28 block: 4

What do the screens show for `CCC(C)NC(=O)[C@H](C)NC(=O)N1CCn2c1nc1ccccc12` (stereo partly drawn)?
USP30 block: 7; USP17 inh: 0; OTUD3 block: -3; USP28 block: 0

How did COc1ccc2[nH]c(C(=O)N3CCC(n4c(C)nc5cccnc54)CC3)cc2c1 do in these assays?
USP30 block: -11; USP17 inh: -3; OTUD3 block: -6; USP28 block: -5

Results for COc1ccc(-n2c(=O)c3ccc(C(=O)NCCc4ccccc4)cc3n(CC(=O)Nc3ccc(C)cc3C)c2=O)cc1 ?
USP30 block: 9; USP17 inh: 8; OTUD3 block: -3; USP28 block: 0

What do the screens show for `COc1ccc(OC)c(NC(=O)c2cc(-c3ccc(C)c(C)c3O)n[nH]2)c1`?
USP30 block: 3; USP17 inh: 26; OTUD3 block: 5; USP28 block: 18

How did O=C1COc2nc3ccccc3cc2CN1CC1CC1 do in these assays?
USP30 block: 29; USP17 inh: 11; OTUD3 block: 12; USP28 block: 18

How did CCCCCCCCCCCCCCCCC(O)C(=O)NC(COC1OC(CO)C(O)C(O)C1O)C(O)/C=C/CC/C=C(\C)CCCCCCCCC (stereo not drawn) do in these assays?
USP30 block: -37; USP17 inh: -17; OTUD3 block: -26; USP28 block: -8

Results for COc1ccc(CC(=O)N2CCc3nc(C(N)=O)sc3CC2)cc1 ?
USP30 block: -154; USP17 inh: 3; OTUD3 block: 4; USP28 block: 0

Results for CCCC(=O)Nc1ccc(Nc2cc(N3CCOCC3)nc(C)n2)cc1 ?
USP30 block: 6; USP17 inh: -11; OTUD3 block: -6; USP28 block: 0

Results for Cc1nn(C)c(C)c1S(=O)(=O)N1CCN(C(=O)c2ccccc2F)CC1 ?
USP30 block: -14; USP17 inh: -4; OTUD3 block: 1; USP28 block: -6

What do the screens show for `O=C(COc1cccc(F)c1)NC(Cc1ccccc1)c1nc2ccccc2[nH]1` (stereo not drawn)?
USP30 block: 11; USP17 inh: 46*; OTUD3 block: -6; USP28 block: -2
